# Laboratory results as given in the supplement of paper PMC4466140.
# Key:
# Assay in all cases: SPOT peptide array binding signal intensity (averaged, normalized) (arbitrary units (background-subtracted, floor 0; scale differs between SH3 domains)); higher = stronger binding of the SH3 domain to the peptide
# [1] = molecular target: AgAbp1
# How it was run: (§1)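 To measure binding, SH3 domains from four yeast species were fused to GST, expressed in E. coli BL21(DE3) and purified on glutathione Sepharose. Each domain was incubated at 10 μg/ml overnight at 4°C on cellulose membranes with synthetic 15-mer peptides whose cysteines were replaced by serines. Anti-GST antibody, an HRP anti-mouse secondary and luminol were used for detection, and images were quantified with Genespotter. Reported binding signal is normalized, background-subtracted spot intensity averaged over replicates, in arbitrary units that differ between domains.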
# [2] = molecular target: AgBbc1
# How it was run: as §1
# [3] = molecular target: AgBem1-D1
# How it was run: as §1
# [4] = molecular target: AgBzz1-D1
# How it was run: as §1
# [5] = molecular target: AgBzz1-D2
# How it was run: as §1
# [6] = molecular target: AgCyk3
# How it was run: as §1
# [7] = molecular target: AgFus1
# How it was run: as §1
# [8] = molecular target: AgHof1
# How it was run: as §1
# [9] = molecular target: AgHse1
# How it was run: as §1
# [10] = molecular target: AgLsb1
# How it was run: as §1
# [11] = molecular target: AgLsb4
# How it was run: as §1
# [12] = molecular target: AgMyo5
# How it was run: as §1
# [13] = molecular target: AgNbp2
# How it was run: as §1
# [14] = molecular target: AgRvs167
# How it was run: as §1
# [15] = molecular target: AgSho1
# How it was run: as §1
# [16] = molecular target: AgSla1-D1-D2
# How it was run: as §1
# [17] = molecular target: AgSla1-D3
# How it was run: as §1
# [18] = molecular target: CaAbp1-D1
# How it was run: as §1
# [19] = molecular target: CaAbp1-D2
# How it was run: as §1
# [20] = molecular target: CaBbc1
# How it was run: as §1
# [21] = molecular target: CaBem1-D1
# How it was run: as §1
# [22] = molecular target: CaBzz1-D1
# How it was run: as §1
# [23] = molecular target: CaBzz1-D2
# How it was run: as §1
# [24] = molecular target: CaCyk3
# How it was run: as §1
# [25] = molecular target: CaFus1
# How it was run: as §1
# [26] = molecular target: CaHof1
# How it was run: as §1
# [27] = molecular target: CaHse1
# How it was run: as §1
# [28] = molecular target: CaLsb1
# How it was run: as §1
# [29] = molecular target: CaLsb4
# How it was run: as §1
# [30] = molecular target: CaMyo5
# How it was run: as §1
# [31] = molecular target: CaNbp2
# How it was run: as §1
# [32] = molecular target: CaRvs167
# How it was run: as §1
# [33] = molecular target: CaRvs167-3
# How it was run: as §1
# [34] = molecular target: CaSho1
# How it was run: as §1
# [35] = molecular target: CaSla1-D1-D2
# How it was run: as §1
# [36] = molecular target: CaSla1-D3
# How it was run: as §1
# [37] = molecular target: ScAbp1
# How it was run: as §1
binder,measurement,setting,value
VPVAPPPPPASLGQS,SPOT peptide array binding signal intensity,[1],≤ 0
same,SPOT peptide array binding signal intensity,[2],≤ 0
same,SPOT peptide array binding signal intensity,[3],15
same,SPOT peptide array binding signal intensity,[4],0.5
same,SPOT peptide array binding signal intensity,[5],≤ 0
same,SPOT peptide array binding signal intensity,[6],≤ 0
same,SPOT peptide array binding signal intensity,[7],≤ 0
same,SPOT peptide array binding signal intensity,[8],≤ 0
same,SPOT peptide array binding signal intensity,[9],17
same,SPOT peptide array binding signal intensity,[10],0.25
same,SPOT peptide array binding signal intensity,[11],≤ 0
same,SPOT peptide array binding signal intensity,[12],4.25
same,SPOT peptide array binding signal intensity,[13],≤ 0
same,SPOT peptide array binding signal intensity,[14],3
same,SPOT peptide array binding signal intensity,[15],≤ 0
same,SPOT peptide array binding signal intensity,[16],6
same,SPOT peptide array binding signal intensity,[17],1
same,SPOT peptide array binding signal intensity,[18],2
same,SPOT peptide array binding signal intensity,[19],4
same,SPOT peptide array binding signal intensity,[20],0.5
same,SPOT peptide array binding signal intensity,[21],≤ 0
same,SPOT peptide array binding signal intensity,[22],89
same,SPOT peptide array binding signal intensity,[23],9.5
same,SPOT peptide array binding signal intensity,[24],≤ 0
same,SPOT peptide array binding signal intensity,[25],16
same,SPOT peptide array binding signal intensity,[26],≤ 0
same,SPOT peptide array binding signal intensity,[27],≤ 0
same,SPOT peptide array binding signal intensity,[28],0.75
same,SPOT peptide array binding signal intensity,[29],≤ 0
same,SPOT peptide array binding signal intensity,[30],13.5
same,SPOT peptide array binding signal intensity,[31],17.5
same,SPOT peptide array binding signal intensity,[32],≤ 0
same,SPOT peptide array binding signal intensity,[33],1.5
same,SPOT peptide array binding signal intensity,[34],28
same,SPOT peptide array binding signal intensity,[35],≤ 0
same,SPOT peptide array binding signal intensity,[36],≤ 0
same,SPOT peptide array binding signal intensity,[37],0.5
